The results in this text go back to paper PMC11006913.

Where a chain is given by its changes, count along the chain named.

Common to all, as to test: PBM; 200 nM protein, PBS
What all share (conditions): dsDNA, one strand shown

Assay [1] deals with CRX (Homo sapiens, UniProt O43186 26-111).
The target in assay [2] is CRX (Homo sapiens, UniProt O43186 26-111, E42D).
Assay [3] addresses T1, PAX4 (Homo sapiens, UniProt O43316 9-242, R200K).
T1 sequence: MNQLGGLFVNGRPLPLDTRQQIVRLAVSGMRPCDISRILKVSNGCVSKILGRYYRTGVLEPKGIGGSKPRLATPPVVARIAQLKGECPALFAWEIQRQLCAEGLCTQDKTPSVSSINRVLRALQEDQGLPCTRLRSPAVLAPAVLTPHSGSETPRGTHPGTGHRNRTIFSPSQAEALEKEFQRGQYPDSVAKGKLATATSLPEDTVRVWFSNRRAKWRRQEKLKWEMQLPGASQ

For assay [4], the target named is T2, PAX4 (Homo sapiens, UniProt O43316 9-242).
T2 sequence: T1 sequence with K192R

Assay [5] addresses T3, PAX4 (Homo sapiens, UniProt O43316 9-242, R200Q).
T3 sequence: T1 sequence with K192Q

For assay [6], the target named is PITX2 (Homo sapiens, UniProt Q99697 72-157).
Assay [7] addresses T4, PAX4 (Homo sapiens, UniProt O43316 9-242, F177V).
T4 sequence: T1 sequence with F169V, K192R

Assay [8] deals with CRX (Homo sapiens, UniProt O43186 26-111, R41L).
Assay [9] addresses PRRX1 (Homo sapiens, UniProt P54821 80-166, F113S).
In assay [10] the target is T5, NKX2-6 (Homo sapiens, UniProt A6NCS4 118-204, R150C).
T5 sequence: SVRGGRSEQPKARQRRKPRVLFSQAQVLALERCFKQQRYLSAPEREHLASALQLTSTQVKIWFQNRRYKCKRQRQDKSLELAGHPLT

Assay [11] deals with ALX1 (Homo sapiens, UniProt Q15699 118-204, L144V).
Assay [12] deals with T6, NKX2-6 (Homo sapiens, UniProt A6NCS4 118-204).
T6 sequence: T5 sequence with C33R

Assay [13] addresses ALX1 (Homo sapiens, UniProt Q15699 118-204, L144R).
Assay [14] has as its target PROP1 (Homo sapiens, UniProt O75360 56-141).
Assay [15] concerns the target PROP1 (Homo sapiens, UniProt O75360 56-141, R99H).
Assay [16] addresses VAX1 (Homo sapiens, UniProt Q5SQQ9 86-172).
For assay [17], the target named is T7, NKX2-6 (Homo sapiens, UniProt A6NCS4 118-204, F151L).
T7 sequence: T5 sequence with C33R, F34L

Assay [18] concerns the target PROP1 (Homo sapiens, UniProt O75360 56-141, F88S).
The target in assay [19] is VAX1 (Homo sapiens, UniProt Q5SQQ9 86-172, T142I).
Assay [20] has as its target ALX1 (Homo sapiens, UniProt Q15699 118-204).
In assay [21] the target is PRRX1 (Homo sapiens, UniProt P54821 80-166).
For assay [22], the target named is VAX1 (Homo sapiens, UniProt Q5SQQ9 86-172, K157R).
The target of assay [23] is HOXB6 (Homo sapiens, UniProt P17509 132-218, K202E).
In assay [24] the target is HOXB6 (Homo sapiens, UniProt P17509 132-218).
Assay [25] deals with NKX3-2 (Homo sapiens, UniProt P78367 192-278, P234S).
Assay [26] has as its target NKX3-2 (Homo sapiens, UniProt P78367 192-278).
Assay [27] concerns the target ALX4 (Homo sapiens, UniProt Q9H161 200-286).
Assay [28] has as its target ALX4 (Homo sapiens, UniProt Q9H161 200-286, Q225E).
For assay [29], the target named is T8, PAX4 (Homo sapiens, UniProt O43316 9-242, F177Y).
T8 sequence: T1 sequence with F169Y, K192R

The target of assay [30] is T9, PAX4 (Homo sapiens, UniProt O43316 9-242, R227W).
T9 sequence: T1 sequence with K192R, R219W

Chain of CRX (Homo sapiens, UniProt O43186 26-111) (O43186 26-111): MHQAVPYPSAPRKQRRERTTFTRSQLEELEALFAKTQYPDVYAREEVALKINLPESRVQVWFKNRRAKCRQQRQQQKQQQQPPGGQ
Chain of CRX (Homo sapiens, UniProt O43186 26-111, E42D) (O43186 26-111 E42D): as the sequence (O43186 26-111) above, with E17D counted along it
Chain of CRX (Homo sapiens, UniProt O43186 26-111, R41L) (O43186 26-111 R41L): as the sequence (O43186 26-111) above, with R16L counted along it
Chain of PRRX1 (Homo sapiens, UniProt P54821 80-166) (P54821 80-166): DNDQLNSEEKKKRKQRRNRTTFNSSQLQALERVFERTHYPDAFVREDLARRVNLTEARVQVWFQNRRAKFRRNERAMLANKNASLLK
Chain of ALX4 (Homo sapiens, UniProt Q9H161 200-286, Q225E) (Q9H161 200-286 Q225E): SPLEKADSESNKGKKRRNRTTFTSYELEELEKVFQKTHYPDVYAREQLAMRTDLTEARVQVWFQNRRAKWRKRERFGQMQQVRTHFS
Chain of ALX4 (Homo sapiens, UniProt Q9H161 200-286) (Q9H161 200-286): as the sequence (Q9H161 200-286 Q225E) above, with E26Q counted along it
Chain of PRRX1 (Homo sapiens, UniProt P54821 80-166, F113S) (P54821 80-166 F113S): as the sequence (P54821 80-166) above, with F34S counted along it
Chain of VAX1 (Homo sapiens, UniProt Q5SQQ9 86-172, T142I) (Q5SQQ9 86-172 T142I): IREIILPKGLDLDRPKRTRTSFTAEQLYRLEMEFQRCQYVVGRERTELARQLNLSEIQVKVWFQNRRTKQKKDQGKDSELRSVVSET
Chain of PROP1 (Homo sapiens, UniProt O75360 56-141, R99H) (O75360 56-141 R99H): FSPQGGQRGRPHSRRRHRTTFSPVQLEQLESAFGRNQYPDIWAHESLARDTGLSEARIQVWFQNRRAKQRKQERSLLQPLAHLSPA
Chain of PROP1 (Homo sapiens, UniProt O75360 56-141) (O75360 56-141): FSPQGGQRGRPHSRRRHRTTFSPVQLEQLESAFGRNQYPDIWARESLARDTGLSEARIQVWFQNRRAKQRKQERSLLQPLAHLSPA
Chain of ALX1 (Homo sapiens, UniProt Q15699 118-204) (Q15699 118-204): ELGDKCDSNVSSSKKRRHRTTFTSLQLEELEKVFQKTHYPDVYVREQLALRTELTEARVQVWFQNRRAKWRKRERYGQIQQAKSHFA
Chain of HOXB6 (Homo sapiens, UniProt P17509 132-218, K202E) (P17509 132-218 K202E): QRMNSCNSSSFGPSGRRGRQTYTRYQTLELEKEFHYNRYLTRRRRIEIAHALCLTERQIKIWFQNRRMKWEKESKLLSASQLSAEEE
Chain of VAX1 (Homo sapiens, UniProt Q5SQQ9 86-172) (Q5SQQ9 86-172): as the sequence (Q5SQQ9 86-172 T142I) above, with I57T counted along it
Chain of HOXB6 (Homo sapiens, UniProt P17509 132-218) (P17509 132-218): as the sequence (P17509 132-218 K202E) above, with E71K counted along it
Chain of NKX3-2 (Homo sapiens, UniProt P78367 192-278) (P78367 192-278): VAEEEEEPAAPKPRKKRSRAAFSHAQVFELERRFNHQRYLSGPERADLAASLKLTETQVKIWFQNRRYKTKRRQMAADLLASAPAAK
Chain of NKX3-2 (Homo sapiens, UniProt P78367 192-278, P234S) (P78367 192-278 P234S): as the sequence (P78367 192-278) above, with P43S counted along it
Chain of ALX1 (Homo sapiens, UniProt Q15699 118-204, L144V) (Q15699 118-204 L144V): as the sequence (Q15699 118-204) above, with L27V counted along it
Chain of ALX1 (Homo sapiens, UniProt Q15699 118-204, L144R) (Q15699 118-204 L144R): as the sequence (Q15699 118-204) above, with L27R counted along it
Chain of PROP1 (Homo sapiens, UniProt O75360 56-141, F88S) (O75360 56-141 F88S): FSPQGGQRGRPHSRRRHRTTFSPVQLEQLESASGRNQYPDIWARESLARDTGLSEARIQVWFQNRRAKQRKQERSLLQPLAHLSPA
Chain of VAX1 (Homo sapiens, UniProt Q5SQQ9 86-172, K157R) (Q5SQQ9 86-172 K157R): as the sequence (Q5SQQ9 86-172 T142I) above, with I57T, K72R counted along it

For AGCTCAGG, the binding signal in assay [1] was 9.99 upbm affinity estimate (log intensity, higher = more binding, comparable within an allelic series); in [2], 9.91 upbm affinity estimate (log intensity, higher = more binding, comparable within an allelic series).

Consider AAAGATTA, for which the binding signal in assay [1] is 12.9 upbm affinity estimate (log intensity, higher = more binding, comparable within an allelic series); in [3], 10.9 upbm affinity estimate (log intensity, higher = more binding, comparable within an allelic series); in assay [4] it was 11.2 upbm affinity estimate (log intensity, higher = more binding, comparable within an allelic series); in [2] it was 12.8 upbm affinity estimate (log intensity, higher = more binding, comparable within an allelic series); in assay [5], 11.1 upbm affinity estimate (log intensity, higher = more binding, comparable within an allelic series); in [6] it was 12.3 upbm affinity estimate (log intensity, higher = more binding, comparable within an allelic series). Besides, the binding signal in assay [7] is 10.3 upbm affinity estimate (log intensity, higher = more binding, comparable within an allelic series); in assay [8], 12.6 upbm affinity estimate (log intensity, higher = more binding, comparable within an allelic series).

Take CACCACGC: the binding signal is 8.26 upbm affinity estimate (log intensity, higher = more binding, comparable within an allelic series) in assay [1]; 9.44 upbm affinity estimate (log intensity, higher = more binding, comparable within an allelic series) in [9]; 9.32 upbm affinity estimate (log intensity, higher = more binding, comparable within an allelic series) in [10]; 8.36 upbm affinity estimate (log intensity, higher = more binding, comparable within an allelic series) in [2]; 6.3 upbm affinity estimate (log intensity, higher = more binding, comparable within an allelic series) in assay [11]; 9.32 upbm affinity estimate (log intensity, higher = more binding, comparable within an allelic series) in [12]. For the same sequence, the binding signal is 6.36 upbm affinity estimate (log intensity, higher = more binding, comparable within an allelic series) in assay [13]; 6.81 upbm affinity estimate (log intensity, higher = more binding, comparable within an allelic series) in [14]; 6.8 upbm affinity estimate (log intensity, higher = more binding, comparable within an allelic series) in [15]; 7.04 upbm affinity estimate (log intensity, higher = more binding, comparable within an allelic series) in assay [16]; 9.49 upbm affinity estimate (log intensity, higher = more binding, comparable within an allelic series) in assay [17]; 6.67 upbm affinity estimate (log intensity, higher = more binding, comparable within an allelic series) in assay [18]. Also, the binding signal in assay [19] is 7.3 upbm affinity estimate (log intensity, higher = more binding, comparable within an allelic series); in [8], 8.34 upbm affinity estimate (log intensity, higher = more binding, comparable within an allelic series); in [20], 6.37 upbm affinity estimate (log intensity, higher = more binding, comparable within an allelic series); in [21] it was 9.04 upbm affinity estimate (log intensity, higher = more binding, comparable within an allelic series); in assay [22], 7.04 upbm affinity estimate (log intensity, higher = more binding, comparable within an allelic series).

As to CAGGGCGG, the binding signal in [1] was 8.46 upbm affinity estimate (log intensity, higher = more binding, comparable within an allelic series); in [23], 8.95 upbm affinity estimate (log intensity, higher = more binding, comparable within an allelic series); in assay [2], 8.33 upbm affinity estimate (log intensity, higher = more binding, comparable within an allelic series); in assay [8] it was 8.31 upbm affinity estimate (log intensity, higher = more binding, comparable within an allelic series); in assay [24] it was 8.83 upbm affinity estimate (log intensity, higher = more binding, comparable within an allelic series).

Consider GACGCGCC, for which the binding signal in [1] is 8.22 upbm affinity estimate (log intensity, higher = more binding, comparable within an allelic series); in [10], 9.4 upbm affinity estimate (log intensity, higher = more binding, comparable within an allelic series); in assay [2] it was 8.15 upbm affinity estimate (log intensity, higher = more binding, comparable within an allelic series); in assay [25], 10.5 upbm affinity estimate (log intensity, higher = more binding, comparable within an allelic series); in assay [8], 8.22 upbm affinity estimate (log intensity, higher = more binding, comparable within an allelic series); in assay [26], 10.5 upbm affinity estimate (log intensity, higher = more binding, comparable within an allelic series).

For the sequence CACCGGAG, the binding signal is 8.14 upbm affinity estimate (log intensity, higher = more binding, comparable within an allelic series) in assay [1]; 8.15 upbm affinity estimate (log intensity, higher = more binding, comparable within an allelic series) in assay [27]; 8.15 upbm affinity estimate (log intensity, higher = more binding, comparable within an allelic series) in assay [28]; 8.3 upbm affinity estimate (log intensity, higher = more binding, comparable within an allelic series) in [2]; 8.27 upbm affinity estimate (log intensity, higher = more binding, comparable within an allelic series) in assay [8].

Take CCTAATAG: the binding signal in assay [1] is 9.68 upbm affinity estimate (log intensity, higher = more binding, comparable within an allelic series); in [2], 9.47 upbm affinity estimate (log intensity, higher = more binding, comparable within an allelic series).

For GATTAACA, the binding signal in assay [1] was 12.9 upbm affinity estimate (log intensity, higher = more binding, comparable within an allelic series); in assay [2], 12.5 upbm affinity estimate (log intensity, higher = more binding, comparable within an allelic series).

Consider TGTGTTAA, for which the binding signal in [1] was 10.4 upbm affinity estimate (log intensity, higher = more binding, comparable within an allelic series); in [2] it was 10.2 upbm affinity estimate (log intensity, higher = more binding, comparable within an allelic series).

On to CCGGTCCC, for which the binding signal was 8.46 upbm affinity estimate (log intensity, higher = more binding, comparable within an allelic series) in assay [1]; 9.29 upbm affinity estimate (log intensity, higher = more binding, comparable within an allelic series) in [3]; 9.34 upbm affinity estimate (log intensity, higher = more binding, comparable within an allelic series) in assay [4]; 8.54 upbm affinity estimate (log intensity, higher = more binding, comparable within an allelic series) in [2]; 9.32 upbm affinity estimate (log intensity, higher = more binding, comparable within an allelic series) in assay [12]; 9.4 upbm affinity estimate (log intensity, higher = more binding, comparable within an allelic series) in assay [5]. Besides, the binding signal in [7] is 9.28 upbm affinity estimate (log intensity, higher = more binding, comparable within an allelic series); in assay [29], 9.27 upbm affinity estimate (log intensity, higher = more binding, comparable within an allelic series); in assay [17] it was 9.15 upbm affinity estimate (log intensity, higher = more binding, comparable within an allelic series); in [30], 9.3 upbm affinity estimate (log intensity, higher = more binding, comparable within an allelic series); in assay [8], 8.54 upbm affinity estimate (log intensity, higher = more binding, comparable within an allelic series).

Consider CCTCCCAC, for which the binding signal in [1] is 8.12 upbm affinity estimate (log intensity, higher = more binding, comparable within an allelic series); in assay [27], 7.99 upbm affinity estimate (log intensity, higher = more binding, comparable within an allelic series); in assay [9], 9.27 upbm affinity estimate (log intensity, higher = more binding, comparable within an allelic series); in assay [28], 8.07 upbm affinity estimate (log intensity, higher = more binding, comparable within an allelic series); in [2], 8.07 upbm affinity estimate (log intensity, higher = more binding, comparable within an allelic series); in [8], 8.16 upbm affinity estimate (log intensity, higher = more binding, comparable within an allelic series). Besides, in assay [21], the binding signal is 9.17 upbm affinity estimate (log intensity, higher = more binding, comparable within an allelic series).
